Assay [1] deals with Wnt5a (protein binding on small-molecule microarray). As to the kind of experiment: Wnt5a binders on small-molecule microarray, primary screen, biophysical, 635/667 nm fluorescence (AID 1142).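 Note: fluorescence read at 667 nm with signal to noise per printed feature.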 Conditions: 635 nm fluorescence, higher = more signal.
Assay [2] is described as follows: cell viability in Huh7 cells, primary screen, cytotoxicity control for HCV replication inhibitor project, CellTiter-Glo luminescence, basal, 48 h (AID 1143).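 Note: Huh7 hepatoma cells carrying a hepatitis C replication reporter with no stimulus; test concentration not given here.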 As to conditions: Huh7 HCV replicon, higher = more signal, called active from +8 up or from −8 down. In general terms: Cellular ATP, detected with luciferase, serves as a proxy for viable cell number.
Assay [3] is described as follows: P. aeruginosa biofilm formation inhibitors, primary screen, PAO1 strain, BacTiter-Glo luminescence, LB-PBS (AID 1144). Conditions: 12 h, higher = more signal.
Assay [4] can be described thus: CREB reporter modulators without forskolin, primary screen, cell-based, PC12, CRE-LacZ reporter, unstimulated (AID 1145). As to conditions: no forskolin, luminescence, 4.5 h, higher = more signal, called active from +8 up or from −8 down.
A short description of assay [5]: CREB reporter modulators under forskolin, primary screen, cell-based, PC12, CRE-LacZ reporter, forskolin-stimulated (AID 1146).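 Note: PC12 cells with 6xCRE LacZ reporter stimulated by forskolin 10 µM; beta-galactosidase reporter signal reflecting CREB driven transcription.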 As to conditions: luminescence, 4.5 h, higher = more signal, called active from +8 up or from −8 down.
Assay [6] concerns the target Streptavidin (Streptomyces avidinii) (UniProt P22629). In words: streptavidin binders on small-molecule microarray, primary screen, artefact control for SMM compound annotation, biophysical, 635/667 nm fluorescence (AID 1147).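 Note: signal reflects streptavidin binding to arrayed compounds as a control protein.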 Conditions: streptavidin binding, higher = more signal.
The nature of assay [7]: small-molecule binders of probe aInhba, primary screen, biochemical, small-molecule microarray, 635/667 nm fluorescence (AID 1148).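 Note: score merges 667nm spot fluorescence with signal-to-noise for antibody binding to printed compounds.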 Conditions: higher = more signal.
Assay [8] addresses Torsin-1A (Homo sapiens) (UniProt O14656). In words: torsin A binders from cell lysate, primary screen, small-molecule microarray, wild-type, 635/667 nm (AID 1149). As to conditions: COS7 hTOR1A-WT lysate, 635 nm fluorescence, higher = more signal.
The target is the same in assay [9]. As to the kind of experiment: small-molecule binders of mutant TOR1A in lysate, primary screen, cell lysate, small-molecule microarray, COS7 lysate, 635/667 nm fluorescence (AID 1150).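 Note: score pools 667 nm emission and signal to noise measuring lysate protein binding.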 As to conditions: COS7 hTOR1A mutant lysate, 635 nm fluorescence, higher = more signal.
The test system of assay [10] is Sonic hedgehog protein (Shh). As to the kind of experiment: small-molecule binders of Shh protein, primary screen, biochemical, small-molecule microarray, 635/667 nm fluorescence (AID 1151).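 Note: Shh protein binding to compounds spotted on small-molecule microarray slides; score combines spot fluorescence intensity with signal-to-noise across triplicate slides.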 Conditions: small-molecule microarray binding, 635 nm fluorescence; higher = more signal.

Structures are written as SMILES. Active and inactive are the calls of the source. Unless noted, the rule behind the calls is not given here.

Streptavidin (Streptomyces avidinii), sequence (P22629 whole entry, looked up): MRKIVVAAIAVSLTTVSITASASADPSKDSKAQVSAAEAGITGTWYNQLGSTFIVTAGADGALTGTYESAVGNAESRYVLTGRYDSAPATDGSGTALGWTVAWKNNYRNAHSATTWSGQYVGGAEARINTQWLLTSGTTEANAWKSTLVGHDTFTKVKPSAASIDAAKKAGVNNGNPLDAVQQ
Torsin-1A (Homo sapiens), sequence (O14656 whole entry, looked up): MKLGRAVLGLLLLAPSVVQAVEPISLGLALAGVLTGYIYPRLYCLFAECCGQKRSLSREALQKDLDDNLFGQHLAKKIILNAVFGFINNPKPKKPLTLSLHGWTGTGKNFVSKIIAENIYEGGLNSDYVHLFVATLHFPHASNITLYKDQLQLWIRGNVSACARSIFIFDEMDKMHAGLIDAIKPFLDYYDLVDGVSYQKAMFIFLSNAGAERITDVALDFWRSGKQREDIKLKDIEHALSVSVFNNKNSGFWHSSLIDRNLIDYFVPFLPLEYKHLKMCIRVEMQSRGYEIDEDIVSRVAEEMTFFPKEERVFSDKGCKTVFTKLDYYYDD

In the case of `COCCOC(=O)N1C(=O)[C@@]2(c3cc(C#CCC(C(=O)OC)C(=O)OC)ccc31)[C@H](c1ccccc1OCCO)N1[C@H](c3ccccc3)[C@H](c3ccccc3)OC(=O)[C@H]1[C@@H]2C(=O)NC[C@H](O)c1ccccc1`, the composite z-score stood at 0.851 in assay [1]; 0.0919 in assay [6]; 0.158 in [7]; 0.555 in the assay with Torsin-1A (Homo sapiens) [8]; 0.389 in the assay with Torsin-1A (Homo sapiens) [9]; 1.98 in assay [10]. Besides, the z-score in [2] was -4.23 (inactive); in assay [3] it was 0.166 (inactive); in assay [4], -0.195 (inactive); in assay [5], 2.22 (inactive).
On to `COc1ccc(CCNC(=O)[C@@]2(C)c3ccccc3C(=O)N(C(C)C)[C@H]2c2ccc(CO)cc2)cc1`, for which the composite z-score is 0.435 in assay [1]; 0.454 in assay [6]; -0.102 in assay [7]; 0.0534 in the assay with Torsin-1A (Homo sapiens) [8]; -0.176 with Torsin-1A (Homo sapiens) [9]; 0.794 in assay [10]. Also, the z-score in assay [2] is -1.03 (inactive); in assay [3] it was 1.08 (inactive); in [4], 0.827 (inactive); in assay [5], 0.727 (inactive).
On to `COc1cc(NN2C(C(O)c3ccco3)C=CC3C(=O)N(c4ccccc4)C(=O)C32)cc(OC)c1OC` (stereo not given), for which the composite z-score in assay [1] was -0.286; in assay [6] it was 0.0123; in assay [7], -0.153; with Torsin-1A (Homo sapiens) [8], -0.967; in the assay with Torsin-1A (Homo sapiens) [9] it was 0.594; in assay [10], 0.179. The z-score is -2.49 (inactive) in [2], -0.225 (inactive) in [3], 0.0501 (inactive) in assay [4] and -0.462 (inactive) in [5].
In the case of `COC(=O)[C@@]1(Cc2ccc(OC)cc2)[C@H]2c3cc(C(=O)N(C)C)n(Cc4ccccn4)c3C[C@H]2CN1C(=O)c1ccccc1`, the composite z-score in assay [1] is 0.164; in [6], 2.57; in assay [7], 0.322; with Torsin-1A (Homo sapiens) [8], 0.192; in the assay with Torsin-1A (Homo sapiens) [9], 1.59; in [10] it was -0.403. For the same molecule, the z-score is -1.17 (inactive) in [2], 0.691 (inactive) in assay [3], 1.16 (inactive) in [4] and 0.97 (inactive) in assay [5].
For `COC(=O)C(CC#Cc1ccc2c(c1)[C@]1(C(=O)N2)[C@H](C(=O)Nc2nc3ccccc3s2)[C@H]2C(=O)O[C@H](c3ccccc3)[C@H](c3ccccc3)N2[C@@H]1c1ccc(O)cc1)C(=O)OC`, the composite z-score in assay [1] worked out at 0.533; in assay [6] it was 0.906; in assay [7] it was 0.0487; with Torsin-1A (Homo sapiens) [8] it was 0.71; in the assay with Torsin-1A (Homo sapiens) [9], 0.964; in assay [10], 0.967. The z-score in [2] is -1 (inactive); in assay [3], -0.672 (inactive); in [4], 0.155 (inactive); in [5], -0.669 (inactive).
Turning to `CC(C)C(CO)N1C(=O)[C@@H]2C3C(=O)OCCC/C=C\[C@H]3OC23C=CCN(CCN2CCOCC2)C(=O)[C@@H]13` (stereo not given in full), the composite z-score in assay [1] was 0.0992; in assay [6], -0.578; in assay [7], -0.251; with Torsin-1A (Homo sapiens) [8] it was -0.111; with Torsin-1A (Homo sapiens) [9] it was -0.184; in [10], 0.856. Besides, the z-score is 0.39 (inactive) in [2], 0.723 (inactive) in [3], -0.212 (inactive) in [4] and -0.0271 (inactive) in [5].
For the molecule `Cc1ccc(S[C@]2(C(=O)O)CC(=O)N(C(C)C)[C@@H]2c2ccc(CO)cc2I)cc1`, the composite z-score in assay [1] was -0.0822; in assay [6], 0.513; in assay [7], 0.516; with Torsin-1A (Homo sapiens) [8], 0.523; with Torsin-1A (Homo sapiens) [9] it was 0.202; in assay [10], -0.189. Also, the z-score is -2.86 (inactive) in [2], -0.29 (inactive) in [3], 0.324 (inactive) in [4] and 0.289 (inactive) in [5].
For `CC(C)C(=C=CC[C@H](O)c1ccc(OCCO)cc1)CCO`, the composite z-score was 0.803 in assay [1]; 0.0996 in assay [6]; -0.179 in assay [7]; 1.37 with Torsin-1A (Homo sapiens) [8]; 0.653 with Torsin-1A (Homo sapiens) [9]; 2.05 in [10]. Moreover, the z-score in assay [2] is -1.97 (inactive); in [3] it was -0.596 (inactive); in [4] it was 3.49 (inactive); in assay [5] it was 0.36 (inactive).
Consider `C=CC(=C)[C@H]1Oc2ccccc2S(=O)(=O)N2CCC[C@@H]12`, for which the composite z-score in [1] is 0.0964; in assay [6] it was 0.331; in [7], -0.0332; with Torsin-1A (Homo sapiens) [8] it was -1.02; with Torsin-1A (Homo sapiens) [9], -1.06; in assay [10] it was 0.0906. Also, the z-score is -4.18 (inactive) in [2], 1.16 (inactive) in assay [3], 0.483 (inactive) in assay [4] and 0.133 (inactive) in [5].
Consider `COCCOC(=O)N1C(=O)[C@@]2(c3cc(C#CCCO)ccc31)[C@H](C(=O)N1CCCCCCC1)[C@H]1C(=O)O[C@H](c3ccccc3)[C@H](c3ccccc3)N1[C@@H]2c1ccc(OCCO)cc1`, for which the composite z-score in [1] is 0.87; in assay [6], 1.43; in assay [7], 1.38; in the assay with Torsin-1A (Homo sapiens) [8], 1.8; in the assay with Torsin-1A (Homo sapiens) [9], 1.44; in assay [10], 1.53. Moreover, the z-score is -1.2 (inactive) in assay [2], -0.589 (inactive) in [3], -0.581 (inactive) in assay [4] and -0.571 (inactive) in [5].
Regarding `CCCC[C@@H]1C[C@H]1[C@@H](NC(=O)c1ccccc1)c1ccc(C(=O)OC)cc1`, the composite z-score in [1] is 0.106; in assay [6] it was -0.279; in assay [7] it was -0.018; in the assay with Torsin-1A (Homo sapiens) [8], -2.83; in the assay with Torsin-1A (Homo sapiens) [9] it was -0.686; in [10], -1.11. Besides, the z-score was -0.977 (inactive) in assay [2], -0.485 (inactive) in assay [3], 0.576 (inactive) in assay [4] and 0.0003 (inactive) in [5].

These data come from PubChem BioAssay.
